Growth inhibition, inhibition and outcome data for 19 compounds are collected here from PubChem BioAssay.

Assay [1] can be described thus: antimalarial activity against Dd2 strain (AID 2302;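 active = growth inhibition above 50% at the single 2 µM test dose, taken to imply half-maximal potency below 2 µM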;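 also: 0% = DMSO untreated growth and 100% = chloroquine plus artemisinin killed control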). The note with it: P. falciparum Dd2 in RBCs, LDH growth readout, 72 h; at 2 µM; stronger effect = higher value.
Assay [2] is described as follows: HepG2 cytotoxicity, primary screen, cytotoxicity control for P. falciparum antimalarial project, cell-based, ATP luminescence (AID 2303;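 active = inhibition above 50%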;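 also: 0% = DMSO wells and 100% = digitonin-killed cells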). The note with it: HepG2 viability, 24-48 h, at 10 µM, stronger effect = higher value.
Assay [3] deals with L-lactate dehydrogenase (Plasmodium falciparum (isolate CDC / Honduras)) (UniProt Q27743). As to the kind of experiment: PfLDH activity inhibition – cell lysate, 3D7 strain, counter-screen for P. falciparum growth inhibition project (AID 2304).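 Also: 0% = vehicle and 100% = reference inhibitor.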 The note with it: P. falciparum 3D7 crude extract, LDH APAD/NBT absorbance; at 2 µM; stronger effect = higher value. In general terms: A counterscreen serves to expose hits that act by an unwanted route or on another target.
Chain of L-lactate dehydrogenase (Plasmodium falciparum (isolate CDC / Honduras)) (Q27743 whole entry, looked up): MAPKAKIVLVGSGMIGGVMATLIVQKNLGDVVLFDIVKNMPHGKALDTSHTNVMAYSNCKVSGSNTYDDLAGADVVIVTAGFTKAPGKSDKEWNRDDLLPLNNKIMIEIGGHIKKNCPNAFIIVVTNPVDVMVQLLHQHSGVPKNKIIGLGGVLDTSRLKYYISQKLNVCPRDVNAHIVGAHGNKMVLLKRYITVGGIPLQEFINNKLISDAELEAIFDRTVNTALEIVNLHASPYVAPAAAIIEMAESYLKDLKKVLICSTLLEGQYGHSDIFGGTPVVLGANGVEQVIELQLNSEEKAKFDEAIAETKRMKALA

Assay [4] in a line: inhibition of 3D7 malaria parasite growth – strain 3D7 (AID 2306).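 Also: 0% = DMSO wells and 100% = chloroquine plus artemisinin control wells.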 The note with it: P. falciparum 3D7 erythrocytic growth, LDH absorbance, 72 h; at 2 µM; stronger effect = higher value.
Assay [5] deals with Calcium-dependent protein kinase 1 (Plasmodium falciparum (isolate 3D7)) (UniProt P62344). Put plainly: PfCDPK1 kinase inhibitors, biochemical, TCAMS library (AID 1159585; cut-off not given, nearly all actives have IC50 up to about 0.98 µM;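 also: inhibitors leave more ATP so luminescence rises with inhibition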). The following applies: recombinant PfCDPK1, Kinase-Glo ATP depletion luminescence. Background: Kinase-Glo measures the ATP left after a reaction by luminescence.
Chain of Calcium-dependent protein kinase 1 (Plasmodium falciparum (isolate 3D7)) (P62344 whole entry, looked up): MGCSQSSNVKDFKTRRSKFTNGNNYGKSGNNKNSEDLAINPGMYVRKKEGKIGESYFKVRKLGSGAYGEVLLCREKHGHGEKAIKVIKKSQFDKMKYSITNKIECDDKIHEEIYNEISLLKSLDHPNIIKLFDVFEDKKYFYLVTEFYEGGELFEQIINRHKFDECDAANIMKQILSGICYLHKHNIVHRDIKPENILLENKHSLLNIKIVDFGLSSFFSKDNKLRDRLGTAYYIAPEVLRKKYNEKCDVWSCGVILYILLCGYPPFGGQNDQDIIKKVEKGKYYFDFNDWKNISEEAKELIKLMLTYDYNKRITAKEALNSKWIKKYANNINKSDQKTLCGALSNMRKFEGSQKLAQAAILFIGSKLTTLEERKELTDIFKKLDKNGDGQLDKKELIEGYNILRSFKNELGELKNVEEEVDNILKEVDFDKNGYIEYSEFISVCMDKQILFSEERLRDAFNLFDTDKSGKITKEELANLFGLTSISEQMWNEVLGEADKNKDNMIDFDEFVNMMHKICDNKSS
The target in assay [6] is Plasmodium falciparum protein kinase 6 (PK6, PF3D7_1337100) (UniProt Q8IDW1). Put plainly: PfPK6 kinase inhibitors, biochemical, TCAMS library (AID 1159586). The note with it: recombinant PfPK6, Kinase-Glo ATP depletion luminescence.
Chain of Plasmodium falciparum protein kinase 6 (PK6, PF3D7_1337100) (Q8IDW1 1-305): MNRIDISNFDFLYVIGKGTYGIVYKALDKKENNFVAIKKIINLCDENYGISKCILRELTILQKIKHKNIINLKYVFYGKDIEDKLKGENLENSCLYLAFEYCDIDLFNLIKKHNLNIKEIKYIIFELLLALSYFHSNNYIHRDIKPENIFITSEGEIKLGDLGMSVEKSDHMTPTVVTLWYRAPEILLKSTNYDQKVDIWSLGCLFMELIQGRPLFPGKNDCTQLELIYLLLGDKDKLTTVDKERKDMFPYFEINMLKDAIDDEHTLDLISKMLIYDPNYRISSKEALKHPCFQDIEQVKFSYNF
The target in assay [7] is Protein kinase 7 (PK7), Plasmodium falciparum 3D7 (PF3D7_0213400) (UniProt Q7YTF7). Put plainly: inhibition of Plasmodium PK7 catalytic activity – biochemical, TCAMS antimalarial set, Kinase-Glo luminescence (AID 1159587). The following applies: recombinant PfPK7, Kinase-Glo ATP depletion luminescence.
Chain of Protein kinase 7 (PK7), Plasmodium falciparum 3D7 (PF3D7_0213400) (Q7YTF7 1-343): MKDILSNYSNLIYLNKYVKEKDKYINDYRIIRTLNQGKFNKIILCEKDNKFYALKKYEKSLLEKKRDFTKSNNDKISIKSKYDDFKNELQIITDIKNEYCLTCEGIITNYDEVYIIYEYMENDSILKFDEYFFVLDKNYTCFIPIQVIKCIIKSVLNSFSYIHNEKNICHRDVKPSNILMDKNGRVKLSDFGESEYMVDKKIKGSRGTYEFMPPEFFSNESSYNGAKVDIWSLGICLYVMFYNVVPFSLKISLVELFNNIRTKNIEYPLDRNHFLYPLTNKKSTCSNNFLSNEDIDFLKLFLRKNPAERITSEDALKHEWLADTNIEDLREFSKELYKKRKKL
Assay [8] addresses Calcium-dependent protein kinase 4 (Plasmodium falciparum (isolate 3D7)) (UniProt Q8IBS5). Put plainly: PfCDPK4 kinase inhibitors, biochemical, TCAMS library (AID 1159588; cut-off not given, nearly all actives have IC50 up to about 0.91 µM). The following applies: recombinant PfCDPK4, Kinase-Glo ATP depletion luminescence.

By inhibition is commonly meant the drop in the measured response relative to a control, in per cent.

The structures appear in SMILES notation. Unmarked numbers belong to inactive results. For some assays here: Entries with a potency or affinity are not part of this list. Calls of active or inactive are those of the source. Unless noted, no rule for the calls is given here.

Chain of Calcium-dependent protein kinase 4 (Plasmodium falciparum (isolate 3D7)) (Q8IBS5 whole entry, looked up): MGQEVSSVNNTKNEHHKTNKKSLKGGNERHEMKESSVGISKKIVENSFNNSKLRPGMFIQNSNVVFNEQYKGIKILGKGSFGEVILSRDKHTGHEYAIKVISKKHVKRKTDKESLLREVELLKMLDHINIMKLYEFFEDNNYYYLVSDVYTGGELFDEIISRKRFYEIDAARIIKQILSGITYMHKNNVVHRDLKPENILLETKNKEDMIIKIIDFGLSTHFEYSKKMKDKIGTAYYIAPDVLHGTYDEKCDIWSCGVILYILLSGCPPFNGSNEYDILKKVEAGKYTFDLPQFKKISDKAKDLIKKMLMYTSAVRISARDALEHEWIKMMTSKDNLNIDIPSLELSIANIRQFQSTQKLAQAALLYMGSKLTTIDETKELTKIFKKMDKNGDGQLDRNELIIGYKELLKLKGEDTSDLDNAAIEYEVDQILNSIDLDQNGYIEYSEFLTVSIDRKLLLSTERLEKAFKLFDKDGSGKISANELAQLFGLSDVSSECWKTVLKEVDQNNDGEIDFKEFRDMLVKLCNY

`CCN(CC)CCN(Cc1ccc(-c2ccc(C(F)(F)F)cc2)cc1)C(=O)Cn1c(CCc2c(F)cc(F)cc2F)nc(=O)c2ccccc21`: the figures for the growth inhibition in assay [1] and in assay [4] were 26% and 89% (active), respectively. For the same compound, the inhibition was 39% in assay [2] and 3% in assay [3]. Besides, the result in assay [5], in assay [6], in assay [7] and in assay [8] was inactive.
Take `O=C(/C=C/c1ccc(Cl)c(Cl)c1)NCCCCCN1CCCN(C(=O)Nc2cccc(C(F)(F)F)c2)CC1`: the growth inhibition in assay [1] was -2%; in assay [4], 96% (active). Moreover, the inhibition in assay [2] is 45%; in assay [3], 1%. In addition, the outcome in assay [5], in assay [6], in assay [7] and in assay [8] was inactive.
`Nc1ncc(-c2ccccc2)cc1-c1nc2cc(Cl)c(F)cc2[nH]1`: the growth inhibition is 91% (active) in assay [1] and 101% (active) in assay [4]. Besides, the inhibition in assay [2] was 37%; in assay [3], 1%. The result in assay [5], in assay [6], in assay [7] and in assay [8] was inactive.
With `COc1cc2nc(C)nc(Nc3ccc(Oc4ccccc4)cc3)c2cc1OC`, the growth inhibition in assay [1] was 72% (active); in assay [4], 101% (active). Besides, the inhibition in assay [2] was -8%; in assay [3] it was 6%. For the same compound, the result in assay [5], in assay [6], in assay [7] and in assay [8] was inactive.
As for `CC(=O)Nc1ccc(C(=O)Nc2cccc(-c3ccc(-c4nc5ccc(C(F)(F)F)cc5[nH]4)s3)c2)cn1`, the growth inhibition was 98% (active) in assay [1] and 100% (active) in assay [4]. Also, the inhibition was 42% in assay [2] and 3% in assay [3]. Moreover, the outcome in assay [5], in assay [6], in assay [7] and in assay [8] was inactive.
On to `O=C(Nc1cccc(OC2CCN(Cc3ccccc3)CC2)c1)Nc1cccc([N+](=O)[O-])c1`, for which the growth inhibition was 48% in assay [1] and 101% (active) in assay [4]. Also, the inhibition in assay [2] was 10%; in assay [3], 0%. The outcome in assay [5], in assay [6], in assay [7] and in assay [8] was inactive.
On to `O=C(Cn1c(CCc2cccc(F)c2F)nc(=O)c2cccnc21)N(Cc1ccc(-c2ccc(C(F)(F)F)cc2)cc1)C1CCN(C2CCOCC2)CC1`, for which the growth inhibition was 67% (active) in assay [1] and 94% (active) in assay [4]. In addition, the inhibition in assay [2] is 100% (active); in assay [3] it was 1%. In addition, the result in assay [5], in assay [6], in assay [7] and in assay [8] was inactive.
Consider `COc1ccc(/C=C/C(=O)Nc2ccc(-c3ccncc3)cc2)cc1CCCN(C)C`, for which the growth inhibition was 86% (active) in assay [1] and 102% (active) in assay [4]. Moreover, the figures for the inhibition in assay [2] and in assay [3] were 3% and 1%, respectively. The outcome in assay [5], in assay [6], in assay [7] and in assay [8] was inactive.
With `CS(=O)(=O)Nc1ccc2[nH]cc(C3CCN(CC4CCC(NC(=O)/C=C/c5ccc(Cl)c(Cl)c5)CC4)CC3)c2n1` (configuration not stated), the growth inhibition in assay [1] is 10%; in assay [4] it was 99% (active). Also, the inhibition is 2% in assay [2] and -5% in assay [3]. Also, the outcome in assay [5], in assay [6], in assay [7] and in assay [8] was inactive.
As to `Cc1cccn2c(=O)c3cc(C(=O)NC(C)c4ccccc4)c(=N)n(CCN4CCOCC4)c3nc12` (configuration not stated), the figures for the growth inhibition in assay [1] and in assay [4] were 5% and 101% (active), respectively. The inhibition was 6% in assay [2] and 4% in assay [3]. Moreover, the result in assay [5], in assay [6], in assay [7] and in assay [8] was inactive.
As to `CCN(CC)CCN(Cc1ccc(-c2ccc(C(F)(F)F)cc2)cc1)C(=O)Cn1c(CCc2cc(F)ccc2F)nc(=O)c2ccccc21`, the growth inhibition in assay [1] is 52% (active); in assay [4] it was 98% (active). Moreover, the inhibition in assay [2] is 42%; in assay [3], 4%. The result in assay [5], in assay [6], in assay [7] and in assay [8] was inactive.
For the compound `O=C(Nc1ccc(-c2ccc(-c3nc4ccc(C(F)(F)F)cc4[nH]3)cc2)cc1)Nc1ccc(F)c(F)c1F`, the growth inhibition was 100% (active) in assay [1] and 99% (active) in assay [4]. Besides, the inhibition in assay [2] is 39%; in assay [3] it was 3%. For the same compound, the outcome in assay [5], in assay [6], in assay [7] and in assay [8] was inactive.
Regarding `C/C=C/COc1ccc2ccccc2c1CNCCCCCCCCNCc1c(OC/C=C/C)ccc2ccccc12`, the growth inhibition in assay [1] is 86% (active); in assay [4], 87% (active). The inhibition was 100% (active) in assay [2] and 3% in assay [3]. Besides, the outcome in assay [5], in assay [6], in assay [7] and in assay [8] was inactive.
With `COc1cc(CNC[C@@H](O)[C@H](Cc2ccccc2)NC(=O)c2cc(OC(C)C)cc(N3CCCS3(=O)=O)c2)cc(OC)c1`, the growth inhibition was 72% (active) in assay [1] and 97% (active) in assay [4]. In addition, the inhibition is -1% in assay [2] and 0% in assay [3]. Besides, the outcome in assay [5], in assay [6], in assay [7] and in assay [8] was inactive.
With `Cc1ccccc1C1CCN(C2CCC(NC(=O)c3cc4cc(Cl)ccc4o3)CC2)CC1` (configuration not stated), the growth inhibition was 30% in assay [1] and 89% (active) in assay [4]. For the same compound, the inhibition in assay [2] is 22%; in assay [3], -2%. The result in assay [5], in assay [6], in assay [7] and in assay [8] was inactive.
Regarding `CCN1CCN(Cc2ccc(NC(=O)c3cc4ccc5cccnc5c4[nH]3)cc2)CC1`, the growth inhibition in assay [1] was 97% (active); in assay [4] it was 100% (active). The inhibition in assay [2] and in assay [3] was -3% in each case. For the same compound, the outcome in assay [5], in assay [6], in assay [7] and in assay [8] was inactive.
In the case of `Cc1ccc(C(=O)Nc2cc(C(F)(F)F)cc(C(F)(F)F)c2)cc1[N+](=O)[O-]`, the growth inhibition in assay [1] was 61% (active); in assay [4], 101% (active). Also, the inhibition in assay [2] is 17%; in assay [3], 1%. The outcome in assay [5], in assay [6], in assay [7] and in assay [8] was inactive.
Take `Cc1cc(-c2ccc3c(c2)CCN(CCC2CCC(NC(=O)/C=C/c4cccc(F)c4)CC2)CC3)on1` (configuration not stated): the growth inhibition is 19% in assay [1] and 95% (active) in assay [4]. In addition, the inhibition in assay [2] is 23%; in assay [3], -10%. Further, the result in assay [5], in assay [6], in assay [7] and in assay [8] was inactive.
Take `Oc1ccc(CC2CCCN(c3nc(NCCCOc4ccccc4-c4ccccc4)nc(N4CCNCC4)n3)C2)cc1` (configuration not stated): the growth inhibition was 77% (active) in assay [1] and 95% (active) in assay [4]. Also, the inhibition in assay [2] is 56% (active); in assay [3], -4%. Moreover, the outcome in assay [5], in assay [6], in assay [7] and in assay [8] was inactive.
